Compounds without any hit were thinned out: in the full panel of roughly 83,000, 20% have a hit.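 Plates (96-well) were seeded with cells, treated with compound at one concentration, and incubated for 48 hours before percent growth was determined.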 The source made the active and inactive calls. How the source made its calls: active means growth percent below 10; inactive means the rest.
Columns and labels:
Assay in all cases: NCI-60 one-dose screen, 48 h (100 = growth as untreated, 0 = no growth, -100 = all killed)
Details in all cases: 10 µM
SK-MEL-2 melanoma = tested on: SK-MEL-2 melanoma
EKVX NSCLC = tested on: EKVX NSCLC
SN12C renal = tested on: SN12C renal
UO-31 renal = tested on: UO-31 renal
TK-10 renal = tested on: TK-10 renal
ACHN renal = tested on: ACHN renal
CAKI-1 renal = tested on: CAKI-1 renal
A498 renal = tested on: A498 renal
CCRF-CEM leukemia = tested on: CCRF-CEM leukemia
MOLT-4 leukemia = tested on: MOLT-4 leukemia
SR leukemia = tested on: SR leukemia
RPMI-8226 leukemia = tested on: RPMI-8226 leukemia
OVCAR-8 ovarian = tested on: OVCAR-8 ovarian
OVCAR-5 ovarian = tested on: OVCAR-5 ovarian
OVCAR-4 ovarian = tested on: OVCAR-4 ovarian
SK-OV-3 ovarian = tested on: SK-OV-3 ovarian
IGROV1 ovarian = tested on: IGROV1 ovarian
OVCAR-3 ovarian = tested on: OVCAR-3 ovarian
HS 578T breast = tested on: HS 578T breast
NCI/ADR-RES ovarian = tested on: NCI/ADR-RES ovarian

Measured: growth

COc1ccc(C2NC(=S)NC(C)=C2C(=O)OC(C)C)cc1OC (stereo not given)
inactive: SK-MEL-2 melanoma 114% | EKVX NSCLC 97.9% | SN12C renal 101% | UO-31 renal 83.5% | TK-10 renal 106% | ACHN renal 107% | CAKI-1 renal 97.4% | A498 renal 114% | CCRF-CEM leukemia 95.9% | MOLT-4 leukemia 102% | SR leukemia 101% | RPMI-8226 leukemia 104% | OVCAR-8 ovarian 106% | OVCAR-5 ovarian 105% | OVCAR-4 ovarian 99.3% | SK-OV-3 ovarian 135% | IGROV1 ovarian 109% | OVCAR-3 ovarian 113% | HS 578T breast 89.8% | NCI/ADR-RES ovarian 102%

COc1ccc(C(=O)/C=C/c2cc(F)cc(C(F)(F)F)c2)cc1S(N)(=O)=O
inactive: SK-MEL-2 melanoma 12.8% | A498 renal 88.2% | SK-OV-3 ovarian 42.1%
active: EKVX NSCLC 7.02% | SN12C renal -69.1% | UO-31 renal -92.7% | TK-10 renal -12.4% | ACHN renal -100% | CAKI-1 renal -85.7% | CCRF-CEM leukemia 4.86% | MOLT-4 leukemia 1.63% | SR leukemia 3.04% | RPMI-8226 leukemia 2.99% | OVCAR-8 ovarian -44.1% | OVCAR-5 ovarian -59.9% | OVCAR-4 ovarian -98% | IGROV1 ovarian -53.6% | OVCAR-3 ovarian -95.3% | HS 578T breast -25.7% | NCI/ADR-RES ovarian 5.77%

Cc1ccc2nc(COc3ccc(C(=O)NNC(=S)NCCc4ccccc4)cc3)[nH]c2c1
active: OVCAR-4 ovarian -4.14%
inactive: SK-MEL-2 melanoma 81.7% | EKVX NSCLC 95% | SN12C renal 77.3% | UO-31 renal 84.3% | TK-10 renal 111% | ACHN renal 101% | CAKI-1 renal 96.2% | A498 renal 134% | CCRF-CEM leukemia 98.3% | MOLT-4 leukemia 96.1% | SR leukemia 88.2% | RPMI-8226 leukemia 87.7% | OVCAR-8 ovarian 13.1% | OVCAR-5 ovarian 88.9% | SK-OV-3 ovarian 83.4% | IGROV1 ovarian 52.9% | OVCAR-3 ovarian 105% | HS 578T breast 41.1% | NCI/ADR-RES ovarian 75.4%

CN1C(=O)N(C)C2SC(N/N=C/c3ccccc3F)=NC21 (stereo not given)
inactive: SK-MEL-2 melanoma 56.4% | EKVX NSCLC 86.4% | SN12C renal 71.3% | UO-31 renal 60.6% | TK-10 renal 83.6% | ACHN renal 85.5% | CAKI-1 renal 67.4% | A498 renal 82.4% | CCRF-CEM leukemia 67.3% | MOLT-4 leukemia 44.5% | SR leukemia 16.4% | RPMI-8226 leukemia 90.9% | OVCAR-8 ovarian 88.4% | OVCAR-5 ovarian 86.7% | OVCAR-4 ovarian 92.7% | SK-OV-3 ovarian 88% | IGROV1 ovarian 56.6% | HS 578T breast 85.6% | NCI/ADR-RES ovarian 30.6%
active: OVCAR-3 ovarian 6.19%

COc1ccc(NC(=O)Cn2c(/C=C/c3ccc(N(C)C)cc3)nc3ccccc3c2=O)cc1
active: UO-31 renal 2.65% | ACHN renal -2.17%
inactive: SK-MEL-2 melanoma 76.4% | EKVX NSCLC 71.2% | SN12C renal 24% | TK-10 renal 62.8% | CAKI-1 renal 18.9% | A498 renal 56.5% | CCRF-CEM leukemia 90.9% | MOLT-4 leukemia 85.3% | SR leukemia 72.5% | RPMI-8226 leukemia 57.1% | OVCAR-8 ovarian 21% | OVCAR-5 ovarian 66.4% | OVCAR-4 ovarian 58.7% | SK-OV-3 ovarian 24.7% | IGROV1 ovarian 47.2% | OVCAR-3 ovarian 26.9% | HS 578T breast 65.7% | NCI/ADR-RES ovarian 32.2%

COc1ccccc1C(=O)NNC(=O)CSc1nc2c(c(=O)[nH]1)CCCC2
inactive: SK-MEL-2 melanoma 112% | EKVX NSCLC 91.5% | SN12C renal 102% | UO-31 renal 61.9% | TK-10 renal 132% | ACHN renal 98.8% | CAKI-1 renal 84.5% | A498 renal 153% | CCRF-CEM leukemia 96.8% | MOLT-4 leukemia 105% | SR leukemia 96.4% | RPMI-8226 leukemia 98.1% | OVCAR-8 ovarian 109% | OVCAR-5 ovarian 108% | OVCAR-4 ovarian 105% | SK-OV-3 ovarian 94.1% | IGROV1 ovarian 92.5% | OVCAR-3 ovarian 102% | HS 578T breast 108% | NCI/ADR-RES ovarian 104%

COC1=C[C@]23CCC(=O)N2CCc2cc4c(cc2[C@@H]3[C@@H]1OC(=O)CCCC(C)C)OCO4
inactive: SK-MEL-2 melanoma 101% | EKVX NSCLC 80.4% | SN12C renal 104% | UO-31 renal 36.3% | TK-10 renal 66.1% | ACHN renal 32.1% | CAKI-1 renal 48% | A498 renal 25% | CCRF-CEM leukemia 59.7% | SR leukemia 18.2% | RPMI-8226 leukemia 22.4% | OVCAR-8 ovarian 73.9% | OVCAR-5 ovarian 78.4% | OVCAR-4 ovarian 54% | SK-OV-3 ovarian 53.7% | IGROV1 ovarian 43.3% | OVCAR-3 ovarian 45% | HS 578T breast 71.8% | NCI/ADR-RES ovarian 74.9%
active: MOLT-4 leukemia 9.63%

O=c1c2ccccc2nc(COc2ccccc2)n1/N=C/c1ccc(F)cc1
inactive: SK-MEL-2 melanoma 94.5% | EKVX NSCLC 92.1% | SN12C renal 86.5% | UO-31 renal 84.4% | TK-10 renal 105% | ACHN renal 91.1% | CAKI-1 renal 94.3% | A498 renal 106% | CCRF-CEM leukemia 86.2% | MOLT-4 leukemia 72.9% | SR leukemia 78.2% | RPMI-8226 leukemia 71.7% | OVCAR-8 ovarian 94.4% | OVCAR-5 ovarian 94.2% | OVCAR-4 ovarian 76.9% | SK-OV-3 ovarian 114% | IGROV1 ovarian 105% | OVCAR-3 ovarian 114% | HS 578T breast 90.5% | NCI/ADR-RES ovarian 90.8%

O=C(CNc1nc(-c2ccccc2)cs1)Nc1ccc([N+](=O)[O-])cc1Cl
active: NCI/ADR-RES ovarian -7%
inactive: SK-MEL-2 melanoma 20.1% | EKVX NSCLC 18.5% | SN12C renal 13.4% | UO-31 renal 25.5% | TK-10 renal 52.9% | ACHN renal 38.8% | CAKI-1 renal 44.9% | A498 renal 55% | CCRF-CEM leukemia 15.3% | MOLT-4 leukemia 11% | SR leukemia 16.7% | RPMI-8226 leukemia 15.5% | OVCAR-8 ovarian 30.4% | OVCAR-5 ovarian 36.4% | OVCAR-4 ovarian 45.4% | SK-OV-3 ovarian 35.8% | IGROV1 ovarian 33.9% | OVCAR-3 ovarian 23.4% | HS 578T breast 17.6%

O=C1N/C(=N\c2nccs2)S/C1=C\c1cccs1
inactive: SK-MEL-2 melanoma 40.7% | EKVX NSCLC 19% | SN12C renal 45.8% | UO-31 renal 20.8% | TK-10 renal 55.2% | ACHN renal 17.1% | CAKI-1 renal 20.2% | A498 renal 73.2% | CCRF-CEM leukemia 19.1% | MOLT-4 leukemia 17% | SR leukemia 16.4% | RPMI-8226 leukemia 19.5% | OVCAR-8 ovarian 31.3% | OVCAR-5 ovarian 49.1% | OVCAR-4 ovarian 30.9% | SK-OV-3 ovarian 39.3% | IGROV1 ovarian 31.5% | OVCAR-3 ovarian 44.2% | HS 578T breast 49.9%
active: NCI/ADR-RES ovarian -0.769%

N#C/C(=C\c1ccc(N(c2ccccc2)c2ccccc2)cc1)C(N)=O
inactive: SK-MEL-2 melanoma 23.5% | EKVX NSCLC 90.2% | SN12C renal 90.5% | UO-31 renal 49.9% | ACHN renal 88% | CCRF-CEM leukemia 59.9% | MOLT-4 leukemia 56% | SR leukemia 69.1% | RPMI-8226 leukemia 19.8% | OVCAR-8 ovarian 75.1% | SK-OV-3 ovarian 56% | HS 578T breast 99.2% | NCI/ADR-RES ovarian 57.4%
active: TK-10 renal -37.7% | CAKI-1 renal -24% | A498 renal -99.8% | OVCAR-5 ovarian -60.6% | OVCAR-4 ovarian 4.67% | IGROV1 ovarian -21.2% | OVCAR-3 ovarian 3.69%

Cc1ccc(-c2cc(C(=O)N=Nc3c(O)[nH]c4ccc(Br)cc34)c3ccccc3n2)cc1
inactive: SK-MEL-2 melanoma 104% | EKVX NSCLC 60.6% | SN12C renal 48.6% | UO-31 renal 52.2% | TK-10 renal 119% | ACHN renal 52.3% | CAKI-1 renal 73.6% | A498 renal 125% | CCRF-CEM leukemia 26.8% | MOLT-4 leukemia 14.9% | SR leukemia 10.4% | RPMI-8226 leukemia 60.8% | OVCAR-8 ovarian 56.5% | OVCAR-5 ovarian 99.7% | OVCAR-4 ovarian 71.9% | SK-OV-3 ovarian 107% | IGROV1 ovarian 52.9% | OVCAR-3 ovarian 79.2% | HS 578T breast 67.5% | NCI/ADR-RES ovarian 55%

N#Cc1ccc(-c2nn(-c3ccc(C(=O)O)cc3)cc2CNc2cc(Cl)cc(Cl)c2)cc1
inactive: SK-MEL-2 melanoma 81.7% | EKVX NSCLC 63.3% | SN12C renal 50.9% | UO-31 renal 33.2% | TK-10 renal 111% | ACHN renal 55.3% | CAKI-1 renal 63% | A498 renal 103% | CCRF-CEM leukemia 13.7% | MOLT-4 leukemia 15.8% | SR leukemia 36.5% | RPMI-8226 leukemia 21.6% | OVCAR-8 ovarian 47.6% | OVCAR-5 ovarian 84% | OVCAR-4 ovarian 65.4% | SK-OV-3 ovarian 126% | IGROV1 ovarian 52.5% | OVCAR-3 ovarian 45.7% | HS 578T breast 50.2% | NCI/ADR-RES ovarian 17.2%

CC(C)Sc1nc(NC2CC2)c(C#N)c(-c2ccccc2)n1
inactive: SK-MEL-2 melanoma 97.7% | EKVX NSCLC 77.4% | SN12C renal 77.5% | UO-31 renal 79.4% | TK-10 renal 92.9% | ACHN renal 53.5% | CAKI-1 renal 56.8% | A498 renal 99.3% | CCRF-CEM leukemia 96.3% | MOLT-4 leukemia 102% | SR leukemia 99.8% | RPMI-8226 leukemia 94.2% | OVCAR-8 ovarian 30.8% | OVCAR-5 ovarian 92% | OVCAR-4 ovarian 27.6% | SK-OV-3 ovarian 88.8% | IGROV1 ovarian 74% | OVCAR-3 ovarian 86.5% | HS 578T breast 71.7% | NCI/ADR-RES ovarian 57.6%

CCOC(=O)c1sc(N/N=C(\C)c2ccc3c(c2)Nc2ccccc2S3)nc1C
inactive: SK-MEL-2 melanoma 10.7% | EKVX NSCLC 26.1% | SN12C renal 51.3% | UO-31 renal 29.4% | TK-10 renal 36.8% | ACHN renal 16.9% | CAKI-1 renal 32.2% | A498 renal 30.6% | CCRF-CEM leukemia 32.4% | MOLT-4 leukemia 14.8% | SR leukemia 18.8% | RPMI-8226 leukemia 20.1% | OVCAR-8 ovarian 38.7% | OVCAR-5 ovarian 30.6% | OVCAR-4 ovarian 44.1% | SK-OV-3 ovarian 68.5% | IGROV1 ovarian 39.6% | OVCAR-3 ovarian 46.1% | HS 578T breast 30.9% | NCI/ADR-RES ovarian 28.8%

From PubChem BioAssay (NCI)
